Laboratory results from PubChem BioAssay AID602455 (Southern Research Specialized Biocontainment Screening …, 2012).
Entries with a potency or affinity are not part of this list. Unmarked numbers belong to inactive results. No rule for the calls is given here.

Assay: VEEV TC 83 infected cells, CPE inhibition, confirmatory, 50 µM top (AID 602455)
Conditions: series mostly up to 50 µM; inhibition: at the top concentration

Row | SMILES | inhibition
1 | O=C(Cc1cccs1)Nc1nccs1 | -0.05%
2 | O=C(Cc1cccs1)Nc1nc2ccccc2s1 | -7.05%
3 | O=C(Nc1nc2c(s1)CCCC2)c1cccs1 | -13.8%
